Holding throughout (assay): DAPPL (digital affinity profiling via proximity ligation, sequencing); 10 mM Tris-HCl pH 7.5, 50 mM NaCl, 1 mM DTT, 4% glycerol, room temperature, 30 min; GST-TFs on glutathione beads, 16-mer random dsDNA library, 0.1% formaldehyde crosslink after washing; high values mean tight binding
One assay concerns the target T1, FLI1 (Homo sapiens, UniProt Q01543 1-452).
T1 sequence: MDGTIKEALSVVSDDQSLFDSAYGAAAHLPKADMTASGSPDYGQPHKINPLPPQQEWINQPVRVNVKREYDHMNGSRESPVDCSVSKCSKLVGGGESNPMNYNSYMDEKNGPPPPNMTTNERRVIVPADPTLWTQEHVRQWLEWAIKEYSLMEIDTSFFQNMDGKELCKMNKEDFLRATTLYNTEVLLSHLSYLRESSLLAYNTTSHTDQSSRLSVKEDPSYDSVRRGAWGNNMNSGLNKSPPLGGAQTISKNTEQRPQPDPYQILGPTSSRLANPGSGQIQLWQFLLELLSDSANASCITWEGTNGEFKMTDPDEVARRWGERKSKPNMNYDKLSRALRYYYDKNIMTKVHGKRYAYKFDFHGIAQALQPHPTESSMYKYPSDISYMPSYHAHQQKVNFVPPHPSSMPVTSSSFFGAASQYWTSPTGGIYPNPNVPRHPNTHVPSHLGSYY
As to conditions: protein: recombinant; tags: N-terminal GST; dsDNA, one strand shown. In short, it runs like this:
(§1)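 Beads coated with glutathione captured GST-fused human transcription factors that had been expressed in yeast, and the factors were then given DNA barcodes and pooled with a tag-only sample. The pools were incubated with 200 nmole of a random double-stranded 16-mer DNA library in Tris/NaCl/DTT/glycerol buffer for 30 min at room temperature, washed, crosslinked with 0.1% formaldehyde and proximity-ligated with BsaI/T4 ligase at 37 °C for 1 h. PCR amplification and Illumina NextSeq500 sequencing came last. Binding signal is each hexamer's read frequency for a factor divided by its frequency for the tag-only sample.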

The next assay deals with T2, GABPA (Homo sapiens, UniProt Q06546 1-454).
T2 sequence: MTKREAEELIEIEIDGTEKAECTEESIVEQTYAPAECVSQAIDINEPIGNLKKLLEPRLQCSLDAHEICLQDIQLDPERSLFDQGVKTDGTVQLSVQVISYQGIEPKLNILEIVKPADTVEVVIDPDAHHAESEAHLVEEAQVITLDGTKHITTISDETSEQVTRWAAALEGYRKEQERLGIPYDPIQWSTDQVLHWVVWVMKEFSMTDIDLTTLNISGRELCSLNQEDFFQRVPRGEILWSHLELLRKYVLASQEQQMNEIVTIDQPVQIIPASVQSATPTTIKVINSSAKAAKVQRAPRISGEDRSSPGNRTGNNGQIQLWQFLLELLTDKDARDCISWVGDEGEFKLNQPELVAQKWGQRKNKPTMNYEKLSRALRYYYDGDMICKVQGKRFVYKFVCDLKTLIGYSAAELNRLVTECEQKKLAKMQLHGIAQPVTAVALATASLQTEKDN
As to conditions: protein: recombinant; tags: N-terminal GST; dsDNA, one strand shown. In short, it runs like this: as §1

The target of another assay is ELF1 (Homo sapiens, UniProt P32519 1-619). As to conditions: protein: recombinant; tags: N-terminal GST; dsDNA, one strand shown. In short, it runs like this: as §1
The next assay deals with T3, EHF (Homo sapiens, UniProt Q9NZC4 1-300).
T3 sequence: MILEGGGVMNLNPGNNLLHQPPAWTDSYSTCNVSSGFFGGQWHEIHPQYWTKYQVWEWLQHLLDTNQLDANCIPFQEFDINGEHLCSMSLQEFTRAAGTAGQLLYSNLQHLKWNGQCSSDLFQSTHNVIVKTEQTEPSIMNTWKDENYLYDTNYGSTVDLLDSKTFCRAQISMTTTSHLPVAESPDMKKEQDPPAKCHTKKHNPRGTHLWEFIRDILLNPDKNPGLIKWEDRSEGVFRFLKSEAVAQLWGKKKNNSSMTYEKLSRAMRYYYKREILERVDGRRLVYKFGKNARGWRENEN
As to conditions: protein: recombinant; tags: N-terminal GST; dsDNA, one strand shown. In short, it runs like this:
as §1

For another assay, the target named is SPI1 (Homo sapiens, UniProt P17947 1-270). As to conditions: protein: recombinant; tags: N-terminal GST; dsDNA, one strand shown. A digest of the protocol:
as §1

For the next assay, the target named is SPIB (Homo sapiens, UniProt Q01892 1-262). As to conditions: protein: recombinant; tags: N-terminal GST; dsDNA, one strand shown. A digest of the protocol:
as §1

The target in another assay is T4, FEV (Homo sapiens, UniProt Q99581 1-238).
T4 sequence: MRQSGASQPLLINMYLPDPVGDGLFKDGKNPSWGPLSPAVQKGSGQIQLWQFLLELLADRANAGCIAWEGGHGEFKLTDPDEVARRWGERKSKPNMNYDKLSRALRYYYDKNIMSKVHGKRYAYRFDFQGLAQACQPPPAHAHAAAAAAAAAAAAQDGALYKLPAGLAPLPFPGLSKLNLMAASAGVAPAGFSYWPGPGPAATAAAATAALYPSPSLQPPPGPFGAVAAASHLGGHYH
As to conditions: protein: recombinant; tags: N-terminal GST; dsDNA, one strand shown. A digest of the protocol:
as §1

For the next assay, the target named is ETV5 (Homo sapiens, UniProt P41161 1-510). As to conditions: protein: recombinant; tags: N-terminal GST; dsDNA, one strand shown. A digest of the protocol: as §1
Another assay concerns the target HSF1 (Homo sapiens, UniProt Q00613 1-529). As to conditions: protein: recombinant; tags: N-terminal GST; chain copies: 3; dsDNA, one strand shown. A digest of the protocol:
as §1

For another assay, the target named is T5, SPIC (Homo sapiens, UniProt Q8N5J4 1-248).
T5 sequence: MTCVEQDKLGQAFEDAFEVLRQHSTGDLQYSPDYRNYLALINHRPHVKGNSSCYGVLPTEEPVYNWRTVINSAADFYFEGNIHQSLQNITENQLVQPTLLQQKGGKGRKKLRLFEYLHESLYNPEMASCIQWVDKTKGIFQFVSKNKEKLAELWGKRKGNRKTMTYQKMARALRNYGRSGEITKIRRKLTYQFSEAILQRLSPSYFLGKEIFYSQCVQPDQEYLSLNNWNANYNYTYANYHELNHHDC
As to conditions: protein: recombinant; tags: N-terminal GST; dsDNA, one strand shown. In short, it runs like this: as §1

In a further assay the target is ELF4 (Homo sapiens, UniProt Q99607 1-663). As to conditions: protein: recombinant; tags: N-terminal GST; dsDNA, one strand shown. In short, it runs like this: as §1
A further assay addresses T6, ELK4 (Homo sapiens, UniProt P28324-2 1-405).
T6 sequence: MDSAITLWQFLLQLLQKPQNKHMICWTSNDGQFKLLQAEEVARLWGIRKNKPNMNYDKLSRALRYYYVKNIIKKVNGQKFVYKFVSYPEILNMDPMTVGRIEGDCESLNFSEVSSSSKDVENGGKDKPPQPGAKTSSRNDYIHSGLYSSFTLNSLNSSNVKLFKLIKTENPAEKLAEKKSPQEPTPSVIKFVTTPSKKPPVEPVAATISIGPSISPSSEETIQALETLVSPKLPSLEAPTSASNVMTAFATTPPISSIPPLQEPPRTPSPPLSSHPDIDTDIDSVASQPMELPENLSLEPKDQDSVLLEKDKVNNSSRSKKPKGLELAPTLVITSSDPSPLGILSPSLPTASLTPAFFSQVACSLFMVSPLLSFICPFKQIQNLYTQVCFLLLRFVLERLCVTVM
As to conditions: protein: recombinant; tags: N-terminal GST; dsDNA, one strand shown. A digest of the protocol: as §1

The next assay deals with T7, ETV2 (Homo sapiens, UniProt O00321 1-342).
T7 sequence: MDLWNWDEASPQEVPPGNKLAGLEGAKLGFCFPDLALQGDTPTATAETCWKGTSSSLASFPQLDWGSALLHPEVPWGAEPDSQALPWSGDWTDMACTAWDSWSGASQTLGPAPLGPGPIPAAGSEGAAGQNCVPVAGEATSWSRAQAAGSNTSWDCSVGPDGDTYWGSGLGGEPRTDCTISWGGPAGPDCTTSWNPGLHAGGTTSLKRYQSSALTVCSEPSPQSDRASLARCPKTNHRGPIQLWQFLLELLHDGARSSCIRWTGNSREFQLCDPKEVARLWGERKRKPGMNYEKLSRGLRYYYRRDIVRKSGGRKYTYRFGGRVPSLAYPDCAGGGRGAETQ
As to conditions: protein: recombinant; tags: N-terminal GST; dsDNA, one strand shown. In short, it runs like this: as §1

The target in another assay is T8, ELF3 (Homo sapiens, UniProt P78545 1-371).
T8 sequence: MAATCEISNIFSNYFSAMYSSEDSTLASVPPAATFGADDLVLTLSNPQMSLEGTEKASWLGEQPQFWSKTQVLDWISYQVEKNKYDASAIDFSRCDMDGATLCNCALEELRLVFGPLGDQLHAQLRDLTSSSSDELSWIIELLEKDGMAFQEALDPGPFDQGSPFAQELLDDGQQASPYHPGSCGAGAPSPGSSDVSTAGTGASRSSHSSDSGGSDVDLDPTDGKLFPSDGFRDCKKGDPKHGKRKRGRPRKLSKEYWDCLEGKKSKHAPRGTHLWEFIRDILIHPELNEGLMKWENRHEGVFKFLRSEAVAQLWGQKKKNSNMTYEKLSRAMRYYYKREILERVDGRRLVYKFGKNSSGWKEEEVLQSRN
As to conditions: protein: recombinant; tags: N-terminal GST; dsDNA, one strand shown. A digest of the protocol:
as §1

A further assay has as its target ETV1 (Homo sapiens, UniProt P50549 1-477). As to conditions: protein: recombinant; tags: N-terminal GST; dsDNA, one strand shown. In short, it runs like this:
as §1

ETV1, sequence (P50549 whole entry): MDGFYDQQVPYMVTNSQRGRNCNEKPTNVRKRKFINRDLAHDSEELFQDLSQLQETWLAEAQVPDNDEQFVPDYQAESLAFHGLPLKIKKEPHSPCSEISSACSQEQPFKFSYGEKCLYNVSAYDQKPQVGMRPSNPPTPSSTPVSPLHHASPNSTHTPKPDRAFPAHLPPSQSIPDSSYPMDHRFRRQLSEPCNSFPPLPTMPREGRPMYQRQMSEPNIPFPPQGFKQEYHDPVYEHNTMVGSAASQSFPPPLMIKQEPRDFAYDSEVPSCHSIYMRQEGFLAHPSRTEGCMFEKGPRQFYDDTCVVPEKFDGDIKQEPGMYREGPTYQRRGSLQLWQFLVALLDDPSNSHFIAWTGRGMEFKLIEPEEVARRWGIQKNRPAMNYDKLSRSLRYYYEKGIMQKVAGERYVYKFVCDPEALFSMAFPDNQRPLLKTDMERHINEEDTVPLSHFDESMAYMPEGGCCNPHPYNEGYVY
ETV5, sequence (P41161 whole entry): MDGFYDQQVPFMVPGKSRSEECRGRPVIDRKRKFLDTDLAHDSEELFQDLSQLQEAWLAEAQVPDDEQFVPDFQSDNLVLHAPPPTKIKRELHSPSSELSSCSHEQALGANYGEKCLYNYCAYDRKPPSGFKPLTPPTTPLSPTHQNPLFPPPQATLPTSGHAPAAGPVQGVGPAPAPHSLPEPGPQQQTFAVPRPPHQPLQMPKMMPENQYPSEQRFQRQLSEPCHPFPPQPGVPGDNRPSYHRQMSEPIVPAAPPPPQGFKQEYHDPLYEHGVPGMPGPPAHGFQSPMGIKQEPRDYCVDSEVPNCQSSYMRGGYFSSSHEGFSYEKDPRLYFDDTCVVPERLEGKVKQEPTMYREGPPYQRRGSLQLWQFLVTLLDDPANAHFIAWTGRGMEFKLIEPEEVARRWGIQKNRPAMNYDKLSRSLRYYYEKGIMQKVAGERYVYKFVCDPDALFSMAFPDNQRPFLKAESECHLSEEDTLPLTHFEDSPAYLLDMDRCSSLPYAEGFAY
SPIB, sequence (Q01892 whole entry): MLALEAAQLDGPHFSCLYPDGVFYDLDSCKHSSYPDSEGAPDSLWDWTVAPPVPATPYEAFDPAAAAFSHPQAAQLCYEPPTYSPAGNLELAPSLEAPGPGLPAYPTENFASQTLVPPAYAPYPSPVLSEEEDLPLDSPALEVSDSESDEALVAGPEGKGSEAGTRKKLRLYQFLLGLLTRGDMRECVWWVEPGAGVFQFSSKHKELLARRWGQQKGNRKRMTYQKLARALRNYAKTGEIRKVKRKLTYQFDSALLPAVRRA
HSF1, sequence (Q00613 whole entry): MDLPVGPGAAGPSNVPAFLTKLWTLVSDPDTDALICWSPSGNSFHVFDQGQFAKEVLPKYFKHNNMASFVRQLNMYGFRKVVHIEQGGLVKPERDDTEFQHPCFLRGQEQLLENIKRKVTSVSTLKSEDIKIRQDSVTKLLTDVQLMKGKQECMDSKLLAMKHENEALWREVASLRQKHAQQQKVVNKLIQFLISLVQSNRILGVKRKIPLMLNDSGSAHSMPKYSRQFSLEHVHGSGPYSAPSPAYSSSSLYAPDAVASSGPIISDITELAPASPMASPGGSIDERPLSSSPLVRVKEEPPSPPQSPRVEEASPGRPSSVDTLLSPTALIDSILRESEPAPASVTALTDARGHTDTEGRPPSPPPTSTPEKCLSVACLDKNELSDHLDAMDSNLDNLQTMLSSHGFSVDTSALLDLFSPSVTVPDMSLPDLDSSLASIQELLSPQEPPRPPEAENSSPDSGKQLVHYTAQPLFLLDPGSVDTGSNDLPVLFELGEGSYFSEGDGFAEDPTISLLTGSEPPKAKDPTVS
ELF1, sequence (P32519 whole entry): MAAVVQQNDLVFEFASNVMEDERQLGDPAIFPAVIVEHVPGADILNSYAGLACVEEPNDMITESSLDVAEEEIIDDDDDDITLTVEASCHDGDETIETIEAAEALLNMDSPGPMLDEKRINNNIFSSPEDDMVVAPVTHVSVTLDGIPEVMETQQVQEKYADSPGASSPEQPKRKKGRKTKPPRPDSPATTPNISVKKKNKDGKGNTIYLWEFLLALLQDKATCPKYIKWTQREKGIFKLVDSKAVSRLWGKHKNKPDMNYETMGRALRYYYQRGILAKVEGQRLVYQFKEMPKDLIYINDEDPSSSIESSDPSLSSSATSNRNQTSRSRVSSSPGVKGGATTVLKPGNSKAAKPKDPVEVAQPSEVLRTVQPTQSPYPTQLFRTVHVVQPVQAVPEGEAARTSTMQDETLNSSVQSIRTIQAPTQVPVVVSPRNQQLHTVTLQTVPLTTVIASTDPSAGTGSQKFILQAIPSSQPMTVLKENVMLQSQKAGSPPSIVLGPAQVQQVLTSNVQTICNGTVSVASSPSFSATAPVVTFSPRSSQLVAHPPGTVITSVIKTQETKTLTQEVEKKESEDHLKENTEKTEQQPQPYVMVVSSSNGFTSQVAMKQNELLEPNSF
ELF4, sequence (Q99607 whole entry): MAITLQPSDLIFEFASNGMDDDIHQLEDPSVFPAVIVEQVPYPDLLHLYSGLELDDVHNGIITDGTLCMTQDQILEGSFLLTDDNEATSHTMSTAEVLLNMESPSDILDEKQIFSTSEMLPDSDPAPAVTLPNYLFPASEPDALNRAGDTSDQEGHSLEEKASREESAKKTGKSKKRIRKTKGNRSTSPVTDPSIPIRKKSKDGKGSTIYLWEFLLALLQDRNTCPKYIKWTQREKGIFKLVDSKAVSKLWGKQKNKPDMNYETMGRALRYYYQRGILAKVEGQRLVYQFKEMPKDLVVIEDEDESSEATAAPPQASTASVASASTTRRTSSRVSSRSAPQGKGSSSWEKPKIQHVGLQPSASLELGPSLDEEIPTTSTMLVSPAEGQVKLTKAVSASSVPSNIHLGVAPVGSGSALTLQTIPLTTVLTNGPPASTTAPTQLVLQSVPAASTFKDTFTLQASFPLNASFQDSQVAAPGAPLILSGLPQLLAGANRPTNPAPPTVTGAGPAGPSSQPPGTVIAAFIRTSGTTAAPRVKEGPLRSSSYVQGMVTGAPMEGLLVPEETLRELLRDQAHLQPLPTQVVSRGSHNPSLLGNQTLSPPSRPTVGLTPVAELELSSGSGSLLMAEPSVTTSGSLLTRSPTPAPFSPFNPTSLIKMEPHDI

Take ATGCTG: the binding signal with FLI1 is 1.09 fold enrichment (6-mer frequency, TF over GST control); in the assay with GABPA, 1.07 fold enrichment (6-mer frequency, TF over GST control); in the assay with ELF1, 1.13 fold enrichment (6-mer frequency, TF over GST control); in the assay with EHF it was 1.22 fold enrichment (6-mer frequency, TF over GST control); in the assay with SPI1, 1.07 fold enrichment (6-mer frequency, TF over GST control); with SPIB it was 1.05 fold enrichment (6-mer frequency, TF over GST control). Further, the binding signal was 1.06 fold enrichment (6-mer frequency, TF over GST control) in the assay with FEV; 1.13 fold enrichment (6-mer frequency, TF over GST control) in the assay with ETV5; 1.02 fold enrichment (6-mer frequency, TF over GST control) in the assay with HSF1; 1.14 fold enrichment (6-mer frequency, TF over GST control) with SPIC; 1.06 fold enrichment (6-mer frequency, TF over GST control) in the assay with ELF4; 1.26 fold enrichment (6-mer frequency, TF over GST control) with ELK4. In addition, the binding signal with ETV2 was 1.19 fold enrichment (6-mer frequency, TF over GST control); in the assay with ELF3, 1.26 fold enrichment (6-mer frequency, TF over GST control); with ETV1 it was 1.06 fold enrichment (6-mer frequency, TF over GST control).

These data come from PMC7862700, “An all-to-all approach to the identification of sequence-specific readers for epigenetic DNA modifications on cytosine”.
